Consider 29 compounds from PubChem BioAssay (NCATS).

Records with an inconclusive call do not appear. The source made the active and inactive calls. The call rests on the fitted dose curve; in most records, active means well fitted cell-killing curve with a large enough effect; inconclusive means small, poorly fitted or top-dose-only effect, or effect the other way; inactive means no such curve, though single readings can be large or run the other way.

Assay [1] can be described thus: Viability qHTS for spleen associated tyrosine kinase inhibitor (SYKi) naive MV4-11 cells (AID 1963823). Further: nearly all actives have a fitted effect of over 40% in size. An outline of the steps: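 SYKi-naive MV4-11 AML cells, 500 per well, were exposed to library compounds for 72 hr at 37 C, 5% CO2. Viability was then read by CellTiter-Glo luminescence after 10 min at room temperature.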
Assay [2] can be described thus: Viability qHTS for spleen associated tyrosine kinase inhibitor (SYKi) drug resistant MV4-11 cells (AID 1963824). Further: nearly all actives have a fitted effect of over 35% in size. An outline of the steps: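 SYK inhibitor-resistant MV4-11 AML cells, 500 per well, added to predispensed compounds and incubated 72 hr at 37 C, 5% CO2. Viability measured by CellTiter-Glo luminescence after 10 min at room temperature.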
Potency means the concentration at half of the fitted maximal effect.

As to `CCCCNc1ncc(C(=O)NCc2ccc(-n3ccnc3)cc2)c(NC2CCC(O)CC2)n1` (stereo not drawn), the Potency in assay [1] is 0.092 µM (active); in assay [2], 0.259 µM (active).

Turning to `O=C1C=CC2OC(c3ccccc3)C(O)C2O1` (stereo not drawn), the Potency is 6.51 µM (active) in assay [1] and 4.11 µM (active) in assay [2].

`C/C=C/C1OC2=C(C(=O)OC2(C)O)C(O)C1O` (stereo not drawn): the Potency entry in assay [1] and in assay [2] was “inactive” each time.

As for `OC[C@H]1O[C@@H](Oc2cc(O)c3c(c2)O[C@@H](c2ccc(O)cc2)[C@H](O)C3)[C@H](O)[C@@H](O)[C@@H]1O`, the Potency result in assay [1] and in assay [2] was “inactive” in each case.

Take `COc1ccc(CC2C(=O)NC(C)C(=O)N(C)C3Cc4ccc(cc4)Oc4cc(ccc4OC4OC(CO)C(O)C(O)C4O)CC(C(=O)NC(C)C(=O)NC(C)C(=O)N2C)N(C)C3=O)cc1` (stereo not drawn): the Potency in assay [1] is 0.0155 µM (active); in assay [2] it was 0.0098 µM (active).

Turning to `C=C1C[C@]23C[C@H]1CC[C@H]2[C@@]12C=C[C@H](O)[C@@](C)(C(=O)O1)[C@H]2[C@@H]3C(=O)O`, the Potency entry in assay [1] and in assay [2] was “inactive” in each case.

As to `COc1cc([C@H]2OC[C@]3(OC(C)=O)[C@@H](c4ccc(O[C@@H]5O[C@H](CO)[C@@H](O)[C@H](O)[C@H]5O)c(OC)c4)OC[C@H]23)ccc1O`, the Potency entry in assay [1] and in assay [2] was “inactive” each time.

Regarding `OC[C@@]1(O)CO[C@@H](OC[C@H]2O[C@@H](Oc3ccccc3)[C@H](O)[C@@H](O)[C@@H]2O)[C@@H]1O`, the Potency entry in assay [1] and in assay [2] was “inactive” throughout.

Turning to `CC1CC(O)C2(C)C(C(=O)O)=CCCC2C1(C)CCc1ccoc1` (stereo not drawn), the Potency entry in assay [1] and in assay [2] was “inactive” in each case.

As to `CC(/C=C/C1(O)C2(C)COC1(C)CC(=O)C2)O[C@@H]1O[C@H](CO)[C@@H](O)[C@H](O)[C@H]1O` (stereo partly drawn), the Potency result in assay [1] and in assay [2] was “inactive” in each case.

In the case of `COc1cc(OC)cc(-c2ccc3c(-c4ccc(F)cc4)[nH]nc3n2)c1`, the Potency result in assay [1] and in assay [2] was “inactive” in each case.

As for `CC(C)Oc1ccc(-c2nc(-c3cccc4c3CCC4NCCC(=O)O)no2)cc1C#N` (stereo not drawn), the Potency entry in assay [1] and in assay [2] was “inactive” each time.

Regarding `COc1ccc(Cl)cc1[C@@]1(F)C(=O)Nc2cc(C(F)(F)F)ccc21`, the Potency in assay [1] was 9.2 µM (active); in assay [2] it was 6.51 µM (active).

With `C=C1C(=O)OC2C1CCC1(C)C(O)CC=C(C)C21` (stereo not drawn), the Potency in assay [1] was 10.3 µM (active); in assay [2] it was 4.61 µM (active).

Turning to `CC[C@H]1OC(=O)[C@H](C)[C@@H](O[C@H]2C[C@@](C)(OC)[C@@H](O)[C@H](C)O2)[C@H](C)[C@@H](O[C@@H]2O[C@H](C)C[C@H](N(C)C)[C@H]2O)[C@](C)(O)C[C@@H](C)/C(=N/OCOCCOC)[C@H](C)[C@@H](O)[C@]1(C)O`, the Potency entry in assay [1] and in assay [2] was “inactive” throughout.

Turning to `CC1=CC(=O)CC(C)(C)C1(O)CCC(C)O` (stereo not drawn), the Potency result in assay [1] and in assay [2] was “inactive” throughout.

As for `COc1cc(/C=C/C(=O)O[C@H]2[C@H](O)[C@@H](CO)O[C@@]2(CO)O[C@H]2O[C@H](CO)[C@@H](O)[C@H](O)[C@H]2O)cc(OC)c1O`, the Potency result in assay [1] and in assay [2] was “inactive” in each case.

Regarding `CC(=O)NC1CC(=O)C23C(=O)NC(Cc4c[nH]c5ccccc45)C2C(C)=C(C)C(O)C3/C=C/CC(C)/C=C(/C)C(O)C1O` (stereo not drawn), the Potency entry in assay [1] and in assay [2] was “inactive” in each case.

For `C=C1C(=O)O[C@@H]2/C=C(\C)CC/C=C(\C)CC[C@@H]12`, the Potency in assay [1] was 7.31 µM (active); in assay [2] it was 2.59 µM (active).

`CC(=O)[C@@H]1C[C@H](C(C)(C)O[C@@H]2O[C@H](CO)[C@@H](O)[C@H](O)[C@H]2O)CC[C@@]2(CO)OC(=O)C[C@@H]12`: the Potency entry in assay [1] and in assay [2] was “inactive” in each case.

As to `C=C1C(=O)O[C@@H]2[C@H]3C(C)=CC[C@@]34O[C@@]4(C)CC[C@@H]12`, the values for the Potency in assay [1] and in assay [2] were 3.32 µM (active) and 1.48 µM (active), respectively.

In the case of `N#CCc1ccc(O)cc1O[C@@H]1O[C@H](CO)[C@@H](O)[C@H](O)[C@H]1O`, the Potency entry in assay [1] and in assay [2] was “inactive” each time.

On to `O=C(CCc1nnc2n(Cc3ccc(Cl)cc3)c(=O)c3ccccc3n12)NCCC1=CCCCC1`, for which the Potency entry in assay [1] and in assay [2] was “inactive” in each case.

Turning to `CC[N+]1(C/C2=C/CCCCCC2)CCC(NC(=O)C2c3cc(Cl)ccc3Oc3ccc(Cl)cc32)CC1` (stereo not drawn), the values for the Potency in assay [1] and in assay [2] were 6.51 µM (active) and 3.66 µM (active), respectively.

Regarding `CC1CCC2C(C)(C)C(O)CCC2(C)C12Cc1c(O)cc3c(c1O2)CN=C3N` (stereo not drawn), the Potency entry in assay [1] and in assay [2] was “inactive” throughout.

With `Cc1[nH]c2ccccc2c1C1=C(NCCc2ccc(F)cc2)C(=O)N(C)C1=O`, the Potency was 16.4 µM (active) in assay [1] and 11.6 µM (active) in assay [2].

`O=C(OCc1ccccc1O[C@@H]1O[C@H](CO)[C@@H](O)[C@H](O)[C@H]1O)C1(O)C=CCCC1O` (stereo partly drawn): the Potency result in assay [1] and in assay [2] was “inactive” each time.

As for `CC(=O)c1ccc2c(c1)C(O)C(C(C)(C)O)O2` (stereo not drawn), the Potency entry in assay [1] and in assay [2] was “inactive” in each case.

For the compound `O=C(Nc1ccc(S(=O)(=O)C(F)(F)F)cc1)C1=CCN(c2ncccc2C(F)(F)F)CC1`, the values for the Potency in assay [1] and in assay [2] were 5.8 µM (active) and 3.66 µM (active), respectively.
